Compound activity (PubChem BioAssay)
CSC inhib: blocks cancer stem cells; cancer stem cell-like cells viability, luminescence; inhibition, % at 7.5 µM; 1.1% of 300,000 active; AID 2717; in the data active = inhibition above about 75%; tested in HMLE shEcad cells
Gli-Sufu block: blocks Gli-Sufu signaling in a luciferase reporter | Sufu-KO-LIGHT fibroblasts, Gli luciferase reporter luminescence | inhibition, % at 5 µM | 0.74% of 340,000 active | AID 588413;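 active = inhibition above about 55%, limit read from the data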
Mdm2 MdmX PPI: inhibitors of human Mdm2/MdmX interaction | O15151+Q00987 | SaOS-2 split-luciferase Mdm2/MdmX complementation, luminescence | inhibition, % at 8 µM | 3% of 330,000 active;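 active = inhibition of at least 50% at 8 µM in the primary screen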
MPTP block: blocks calcium-induced mitochondrial swelling. 1.4% of 360,000 active. isolated mouse mitochondria, Ca2+ swelling absorbance, 30 min. AID 602449. inhibition, % at 10 µM;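 active = inhibition of 50% or more, scaled per plate between neutral and stimulator controls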
Beta apoptosis: beta cell apoptosis inhibition | INS-1E cytokine-induced death, ATP luminescence, 48 h; percent of positive-control rescue, neutral wells zero | protection from apoptosis, % (concentration not given with the values) | 0.8% of 300,000 active | AID 435005;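 active = Every replicate reaches about 75%, or at least half do and their mean reaches it too, limit read from the data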;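 note: higher means more ATP so stronger rescue from cytokine killing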
NR3A LBD binder: modulates the human NR3A ligand-binding domain | NR3A LBD differential scanning fluorimetry, Tm shift; 0% = protein alone, 100% = glycine-bound protein | 2.5% of 340,000 active | Tm shift relative to glycine control, % at 25 µM | AID 1259313;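 active = melting temperature shift of at least 10% of the positive control shift, at one fixed dose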
Mdm2 MdmX conf: confirmation of human Mdm2/MdmX interaction inhibitors; Mdm2-MdmX binding, luminescent assay; 55% of 10,000 active; shares compounds with Mdm2 MdmX PPI; inhibition, % at 8 µM; AID 489028; in the data active = inhibition above about 40%
Full FLuc ctr: full-length luciferase inhibition in Mdm2/MdmX counter-screen; shares compounds with Mdm2 MdmX PPI; SaOS-2 full-length luciferase counterscreen, luminescence; inhibition, % at 8 µM; 77% of 6,200 active; AID 504607;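 active = mean inhibition at 8 µM reaching about 37%, which flags the compound as non-specific, limit read from the data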;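 note: p53-null SaOS-2 cells with luciferase driven by a doxycycline-inducible promoter; compound on cells about two nights before reading with doxycycline added after day one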
Numbers stand for hits; i = inactive; ? = inconclusive; nt = no result given; ! = a repeat was not active. Most compounds without a hit are left out; they make up all but 6.6% or so of the library.

SMILES	CSC inhib	Gli-Sufu block	Mdm2 MdmX PPI	MPTP block	Beta apoptosis	NR3A LBD binder	Mdm2 MdmX conf	Full FLuc ctr
Clc1ccc(C2=Nn3c(nnc3-c3n[nH]c4c3CCC4)SC2)cc1	i	i	85	i	i	i	69	45
COc1ccccc1CN(Cc1nc2ccccc2c(=O)[nH]1)S(=O)(=O)c1ccc2ccccc2c1	i	i	72	i	i	i	i	nt
COc1cc(-c2nnc(COc3ccc4cc(Br)ccc4c3)o2)cc(OC)c1OC	i	i	60	i	nt	i	i	nt
O=C(Nc1ccc(N2CCCCC2)c(Cl)c1)c1cccnc1	nt	i	66	i	i	i	46	50
Cc1ccc(N(CCC#N)C(=O)CCl)cc1C	i	i	100	i	i	i	100	57
Cc1cc(F)ccc1S(=O)(=O)N1CCCOC1CNC(=O)C(=O)NCc1ccc2c(c1)OCO2 (stereo not given)	i	i	i	i	i	i	nt	nt
COc1ccc(NC(=O)C(CC(=O)O)C(C)c2ccccc2)cc1 (stereo not given)	i	i	i	i	i	i	nt	nt
CC(C)(C)c1ccc(S(=O)(=O)N2CCNC(=O)C2)cc1	i	i	i	i	i	i	nt	nt
O=C(Nc1cccnc1)C1Cc2c(-c3ccccc3Oc3ccccc3)ccnc2O1 (stereo not given)	nt	nt	nt	i	nt	nt	nt	nt
COc1ccc(NC(=O)c2ccc(NC(=O)c3cccs3)cc2)cc1	i	i	67	i	i	26	i	nt
O=C(NCc1ccccc1Br)C1CCCO1 (stereo not given)	i	i	i	i	i	i	nt	nt
CCOC(=O)C(=O)Nc1ccc(F)cc1	i	i	i	i	i	i	nt	nt
O=C(Nc1cccnc1)c1cccs1	i	i	77	i	89	i	70	40
Cc1ccccc1NC(=O)CSc1nnc(NC(=O)C2CC2)s1	i	i	i	i	i	i	nt	nt
Cc1sc2ncnc(SC(C)C(=O)N3c4ccccc4Sc4ccccc43)c2c1C (stereo not given)	?	i	55	i	i	i	i	nt
O=C(Nc1cccc(-c2csc(Nc3ccc(Cl)cc3)n2)c1)c1cc([N+](=O)[O-])cc(C(F)(F)F)c1	108.2	i	84.6	i	i	20.1	i	nt
CCN(CC)S(=O)(=O)c1ccc(OC)c(NC(=O)CC2CCCC2)c1	i	i	i	i	i	i	nt	nt
COc1cc(/C=C2/SC(=S)N(Cc3ccccc3)C2=O)ccc1OS(C)(=O)=O	i	nt	i	i	i	i	nt	nt
Cc1cccc(OCC(=O)NCC(=O)N/N=C/c2cc(Br)cc(Br)c2O)c1	i	i	56	i	i	17	77	i
N/C(=N\OC(=O)c1cnn(-c2ccccc2)c1C(F)(F)F)c1cc(C(F)(F)F)cc(C(F)(F)F)c1	i	i	52	i	i	i	i	nt
O=C(CCc1ccccc1)NCC(c1ccco1)N1CCc2ccccc21 (stereo not given)	i	i	52.9	i	i	i	75.9	65.7
Cc1nc(N2CCCCC2)sc1C(=O)c1ccc(Cl)c([N+](=O)[O-])c1	i	nt	69	nt	i	nt	i	nt
Cc1cc(C(C)(C)CC(C)(C)C)ccc1OCCOCC[N+](C)(C)Cc1ccccc1	117.9	65.2	100.4	i	99.8	i	96.2	54.2
CN(C)S(=O)(=O)c1ccc(N2CCCC2)c(C(=O)Nc2nc(-c3cc(F)ccc3F)cs2)c1	i	i	55	i	i	i	47	48
O=C(/C=C/c1cccc(Cl)c1)Nc1ncccn1	i	i	i	i	i	i	nt	nt
C=CCc1cccc([C@@H]2[C@@H](C)CC[C@H]3C(=O)N4[C@@H](c5cc(OC)c(OC)c(OC)c5)c5[nH]c6ccccc6c5C[C@H]4C(=O)N23)c1	i	nt	71.5	nt	i	nt	62.5	60.3
O=C(N/N=C/c1ccc[nH]1)c1ccc(COc2cccc3cccnc23)cc1	100	i	97	i	100	i	83	52
